Drawing on PubChem BioAssay (EPA / NIEHS), this text covers outcome and AC50 for 30 compounds.

SMILES strings stand for the structures. The source holds several records for some structures; these can differ, active in one and inactive in another. Active and inactive are the calls of the source. How the source made its calls: active means hit-call score of the fitted dose curve at least 0.9, where 1 is the maximum; inactive means score below 0.9.

This assay is described as follows: ATG_RORE_CIS: Attagene CIS-FACTORIAL HepG2 Assay for human RAR-related Orphan Receptor Element (RORE) (AID 2282959). The note with it: HepG2 Attagene cis-factorial RORE reporter, mRNA; actives raise or lower the signal. An outline of the steps:
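Measured here: transcript induction of a cis-regulated reporter in HepG2 cells transiently transfected via FuGene 6. After 24 h, RNA was processed by RT-PCR and fluorescent capillary electrophoresis; DMSO defined baseline activity.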
`CCCCOC(=O)[C@@H](C)Oc1ccc(Oc2ccc(C(F)(F)F)cn2)cc1`: the result was inactive. Turning to `CCOC(=O)c1ccc(O)cc1`, the AC50 is 57.3 µM (active) and the result was inactive. `COC(=O)c1ccccc1S(=O)(=O)NC(=O)Nc1nc(OC(F)F)cc(OC(F)F)n1`: the compound was classed as inactive. Same read-out and setting: the result for `COC(=O)c1cccc(C)c1S(=O)(=O)NC(=O)Nc1nc(OCC(F)(F)F)nc(N(C)C)n1` reads “inactive”. As for `CCC(O)=C1C(=O)CC(C(=O)O)CC1=O` (stereo not drawn), the call was inactive. Consider `CCCCOC(=O)C(C)Oc1ccc(Oc2ccc(C(F)(F)F)cn2)cc1` (stereo not drawn), for which the compound was called inactive. The same measure, in the same setting: the entry for `COC(=O)CSc1cc(N=c2sc(=O)n3n2CCCC3)c(F)cc1Cl` is “inactive”. Take `COc1nc(C)nc(NC(=O)NS(=O)(=O)c2ccccc2OCCCl)n1`: the outcome was inactive.

On to `N[C@@H](Cc1cc(I)c(Oc2ccc(O)c(I)c2)c(I)c1)C(=O)O`, for which the outcome was inactive.

`CCCCC(CC)CN1C(=O)C2C3C=CC(C3)C2C1=O` (stereo not drawn): the AC50 was 34 µM (active). In the case of `C[C@]12CC[C@@H]3c4ccc(O)cc4C[C@@H](CCCCCCCCCS(=O)CCCC(F)(F)C(F)(F)F)[C@H]3[C@@H]1CC[C@@H]2O` (stereo partly drawn), the result was inactive. On the same count and under the same terms, the entry for `CC(C)CCCCCCc1ccc(O)cc1` is “inactive”; for `O=C(c1ccc(O)cc1O)c1ccc(O)cc1O` it is “inactive”. Take `CN(C)C(=O)Nc1ccc(Cl)c(Cl)c1`: the concentration at half-maximal activity (AC50) was 100 µM (active) and the result was inactive. For `COCCO`, the call was inactive.

For the compound `N#CSCSc1nc2ccccc2s1`, the result was inactive. The same measure, in the same setting: the entry for `CCOC(=O)COc1cc(-n2ncc(C(F)(F)F)c(C)c2=O)c(F)cc1Cl` is “inactive”; for `C#C[C@]1(O)CC[C@H]2[C@@H]3CCC4=CC(=O)CC[C@@H]4[C@H]3CC[C@@]21CC` it is “inactive”; for `CCCN(CCC)c1c([N+](=O)[O-])cc(C(F)(F)F)c(N)c1[N+](=O)[O-]` it is “inactive”. Still for that read-out and setting: the result for `COC(=O)c1ccccc1C(=O)O` reads “inactive”; that for `C=CCOC(Cn1ccnc1)c1ccc(Cl)cc1Cl` (stereo not drawn), “inactive”. Turning to `CSC(=O)c1cccc2nnsc12`, the outcome was inactive. The same measure, in the same setting: the result for `CC(=O)S[C@@H]1CC2=CC(=O)CC[C@]2(C)[C@H]2CC[C@@]3(C)[C@@H](CC[C@@]34CCC(=O)O4)[C@H]12` reads “inactive”; that for `c1ccc2[nH]c(-c3cscn3)nc2c1`, “inactive”; that for `C[C@]12C[C@H](O)[C@H]3[C@@H](CCC4=CC(=O)CC[C@@]43C)[C@@H]1CC[C@@H]2C(=O)CO`, “inactive”. Consider `OB(O)O`, for which the compound was called inactive. In the case of `S=C(S)NCCNC(=S)S.[Mn+2].[S-]C([S-])=NCCN=C([S-])[S-].[Zn+2]`, the AC50 is 19.6 µM (active) and the outcome was inactive. `COC(=O)c1ccc(CNS(C)(=O)=O)cc1S(=O)(=O)NC(=O)Nc1nc(OC)cc(OC)n1`: the result was inactive. The same measure, in the same setting: the entry for `O=C(c1ccccc1)C1CCCCC1` is “inactive”. The same measure, in the same setting: the result for `COC(=O)c1c(Cl)nn(C)c1S(=O)(=O)NC(=O)Nc1nc(OC)cc(OC)n1` reads “inactive”.

As a reminder, the AC50 is the midpoint of the concentration-response curve, whichever way the signal moves.
